Only some compounds are listed: those with a hit (about 1.1% of all), similar ones and a draw of the others.
Gli-Sufu block – Gli-Sufu pathway antagonists, primary screen, luciferase luminescence, Sufu-KO-LIGHT cells, uHTS. Sufu-KO-LIGHT fibroblasts, Gli luciferase reporter luminescence. AID 588413, 2011. 340,000 tested, 0.74% active. inhibition, % at 5 µM;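 active means inhibition above about 55%, limit read from the data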;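 further: 0% = DMSO-treated cells and 100% = wells with medium but no cells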
SRC3 inh – SRC3 coactivator transcriptional activity inhibitors, primary screen, cell-based, luminescence; Nuclear receptor coactivator 3 (Homo sapiens), Q9Y6Q9; HEK293 GAL4-SRC3 luciferase reporter; inhibition, % at 3.6 µM; 360,000 tested, 0.17% active; AID 588352, 2011;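 active means inhibition above a per-campaign cutoff, the mean of all compounds plus 3 SD, cut at about 60% in these data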;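 further: 0% = DMSO-treated cells and 100% = gossypol-treated cells at 36 µM; higher means less SRC3-driven luciferase light from the GAL4 reporter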
NCOA2 inhibitor – inhibition of GAL4-SRC2 driven luciferase reporter, primary screen, SRC2 inhibitor project, cell-based, luminescence; inhibition, % at 9 µM; AID 651957, 2012; Nuclear receptor coactivator 2 (Homo sapiens), Q15596; HEK293 GAL4-SRC2 luciferase reporter; 370,000 tested, 0.17% active;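 active means inhibition above the mean inhibition of all tested compounds plus 3 SD, set per campaign, cut at about 52% in these data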;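 further: 0% = DMSO treated cells and 100% = cells given Gossypol at 36 µM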
Shn3 3UTR inh – reduction of Shn3 3'UTR firefly luciferase signal, primary screen, Schnurri-3 inhibitor project, cell-based, Clone20 osteoblasts, set 2; Clone20 osteoblast Shn3 3'UTR firefly luciferase, 24 h; inhibition, % at 12.5 µM; 360,000 tested, 0.52% active;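 active means mean inhibition of at least 75% with every replicate also reaching 75%; inconclusive means mean inhibition at least 75% but some replicate below; inactive means mean inhibition below 75%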;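 further: 0% = median of neutral control wells and 100% = pilot-screen positive control compound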
NCOA1 inh – SRC1 coactivator transcriptional activity inhibitors, primary screen, cell-based, luminescence; inhibition, % at 3.6 µM; 360,000 tested, 0.12% active; AID 588354, 2011; Nuclear receptor coactivator 1 (Homo sapiens), Q15788; HEK293 GAL4-SRC1 luciferase reporter;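 active means inhibition above the campaign mean plus 3 SD, with each screening campaign given its own cutoff, cut at about 60% in these data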;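 further: 0% = DMSO treated cells and 100% = gossypol at 36 µM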
LRH-1 inv ag – LRH-1 (NR5A2) inverse agonists, primary screen, cell-based, luminescence, HEK293T, StAR-luciferase reporter | inhibition, % at 3.6 µM | LRH-1 transfected, 24 h | Nuclear receptor subfamily 5 group A member 2 (Homo sapiens), O00482 | 360,000 tested, 0.13% active;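 active means inhibition above the mean inhibition of all tested compounds plus 3 SD, cut at about 73% in these data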;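 further: 0% = DMSO wells and 100% = reporter-only cells lacking LRH-1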
Target sequence (O00482 whole entry, looked up): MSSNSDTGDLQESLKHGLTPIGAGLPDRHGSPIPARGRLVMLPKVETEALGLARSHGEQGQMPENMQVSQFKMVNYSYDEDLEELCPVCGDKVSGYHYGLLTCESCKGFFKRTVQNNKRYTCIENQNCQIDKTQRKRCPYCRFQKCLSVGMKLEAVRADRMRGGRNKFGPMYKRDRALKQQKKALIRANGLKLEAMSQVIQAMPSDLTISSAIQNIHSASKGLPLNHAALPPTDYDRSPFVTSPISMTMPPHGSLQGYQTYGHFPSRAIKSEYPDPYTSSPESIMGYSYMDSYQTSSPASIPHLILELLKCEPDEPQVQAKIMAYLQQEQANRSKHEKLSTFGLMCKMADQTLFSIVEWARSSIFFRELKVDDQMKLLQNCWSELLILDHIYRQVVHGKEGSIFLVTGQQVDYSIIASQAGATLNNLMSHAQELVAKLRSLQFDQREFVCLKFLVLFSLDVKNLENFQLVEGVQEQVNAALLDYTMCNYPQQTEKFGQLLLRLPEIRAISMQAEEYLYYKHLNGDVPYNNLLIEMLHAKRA
Gli antag conf – Gli-SUFU pathway antagonists, confirmation, single concentration, luciferase luminescence, Sufu-KO-LIGHT cells; shares compounds with Gli-Sufu block; 2,500 tested, 40% active; inhibition, % at 5 µM; Gli luciferase reporter;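 active means mean inhibition at 5 µM reaching about 45%, limit read from the data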;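 further: plate controls were DMSO-treated cells for no effect and wells lacking cells for full effect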
SufuKO cytotox – cytotoxicity in Sufu-KO-LIGHT cells, confirmation, cytotoxicity control for Gli-SUFU antagonist project, cell-based, ATP luminescence, single concentration; 2,500 tested, 32% active; cytotoxicity, % at 5 µM; shares compounds with Gli-Sufu block;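 active means mean cytotoxicity at 5 µM above about 25%, limit read from the data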;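 further: cells exposed to compound overnight for roughly 16 to 18 hours; plate controls were DMSO wells with cells for no effect and medium without cells for full effect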
Wnt3a counter – Wnt3a reporter signal inhibition, confirmation, counter-screen for Gli-SUFU antagonist project, Wnt-LIGHT cells, luminescence, single concentration | 2,500 tested, 20% active | shares compounds with Gli-Sufu block | Wnt3a-driven luciferase reporter | inhibition, % at 6.25 µM;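 active means mean inhibition above about 25%, limit read from the data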
* marks the source's active call; other numbers are inactive results; ? = inconclusive; / = no result shown.

SMILES	Gli-Sufu block	SRC3 inh	NCOA2 inhibitor	Shn3 3UTR inh	NCOA1 inh	LRH-1 inv ag	Gli antag conf	SufuKO cytotox	Wnt3a counter
CC(=O)N1CC=CC1(CC(C)C)C(=O)NCCc1c[nH]c2ccccc12 (stereo unspecified)	95.0*	-25.3	-8.8	3.1	-3.7	12.8	26.4	-4.0	-22.0
COc1cc(CN(C)CC2CCCN(CCc3ccc(F)cc3)C2)c(Cl)cc1O (stereo unspecified)	55.1*	-3.6	-2.8	-7.6	1.1	-8.1	15.2	6.5	-25.4
CC[n+]1ccccc1/C=C/c1ccc(N(C)C)cc1	80.7*	41.0	18.9	80.0	39.1	40.3	83.9*	24.0	40.0*
CC(C)(C)c1cc(C(=O)N/N=C/c2ccc(F)cc2)n(-c2ccccc2)n1	-8.5	16.4	0.2	5.1	2.5	3.3	/	/	/
O=C(NCCc1ccc(F)cc1)c1ccc2c(c1)ncn2C1CCCCC1	/	/	-37.6	/	/	/	/	/	/
CCOC(=O)c1oc2ccccc2c1NC(=O)C1CCCCC1	97.1*	17.4	/	16.3	6.9	13.9	23.9	19.0	-9.2
C#CCN1CC(N2CCN(CCO)CC2)CS1(=O)=O (stereo unspecified)	/	/	-13.9	/	/	/	/	/	/
C[C@H](CCCCC1(C)OCCO1)CCC(=O)N(c1ccccc1)c1ccccc1	/	/	10.7	/	/	/	/	/	/
O=C(NCCCc1ccccc1)OC1CCC12CCC(c1ccccc1)CC2 (stereo unspecified)	/	/	-16.9	/	/	/	/	/	/
CC(=NNc1nc2ccccc2s1)c1ccncn1	52.3	-35.0	0.5	88.4*	-71.4	-32.5	71.0*	41.9*	21.2
O=C(NNc1nc(=O)c2cccnc2s1)c1ccccc1O	85.0*	-3.6	8.0	14.8	-10.2	11.3	24.9	26.7*	-20.7
C/C(=N\NC(=O)c1cc2ccccc2cc1O)c1cc2ccccc2o1	-8.3	8.8	-15.0	-5.7	-0.5	-14.2	/	/	/
COc1cc(C)c(C)cc1S(=O)(=O)N1CCN(Cc2ccccc2)CC1	50.4	0.0	3.6	-4.4	1.2	5.1	18.2	-4.2	13.6
Cc1cccc(-c2cccc3c4c([nH]c23)[C@@H]2C[C@H](N(C)C(=O)c3cccc(Cl)c3)[C@H]([C@H](C)O)CN2CC4)c1	/	/	29.0	/	/	/	/	/	/
COc1ccc(-n2cc(-c3ccc(OC(F)F)cc3)[n+]3c2CCCCC3)cc1	81.4*	21.8	14.6	62.5	15.3	21.5	82.9*	32.6*	9.0
C[C@H](CO)N1C[C@H](C)[C@@H](CN(C)S(=O)(=O)c2cn(C)cn2)Oc2ccc(NC(=O)Nc3ccccc3)cc2C1=O	95.6*	-3.2	12.4	1.4	-15.5	-11.8	12.1	2.7	-47.3
CC(=O)N1CCC(C(=O)N2CCN(S(=O)(=O)c3ccc(Cl)s3)CC2)CC1	97.0*	23.1	-0.5	13.9	7.0	2.5	15.2	22.0	11.4
C=CCSc1nnc(NC(=O)c2nc(SCC)ncc2Cl)s1	-3.3	13.6	/	-4.9	10.0	-8.9	/	/	/
COC(CNC(=O)C(=O)Nc1cc2c3c(c1)CCN3C(=O)CC2)OC	97.9*	5.9	-11.5	-0.8	9.2	3.5	24.8	-0.5	15.7
NS(=O)(=O)c1ccc(CCNc2ncnc3sccc23)cc1	59.6*	15.1	27.9	71.7	19.5	33.1	54.9*	30.7*	28.2*
O=C(OCc1cnc(Cl)s1)c1ccccc1Cl	-5.5	0.9	-15.1	-6.5	-8.6	-0.3	/	/	/
O=C(N/N=C\c1c(O)ccc2ccccc12)c1ccc(Cn2cccn2)o1	58.1*	32.9	29.0	89.1*	24.0	25.4	68.5*	25.6*	58.7*
COc1cc(C(=O)N2CCC(N3CCN(C)CC3)CC2)ccc1Nc1ncc2c(n1)N(C)c1ccccc1C(=O)N2C	/	/	-99.6	/	/	/	/	/	/
O=C(CC(Cc1ccccc1)C(=O)O)Nc1ccc(F)cc1 (stereo unspecified)	9.6	2.5	11.7	4.2	-13.8	2.9	/	/	/
Cc1ccc(C(=O)O)cc1NC(=O)Nc1ccc2c(c1)OCO2	56.1*	-23.7	-36.3	-15.1	-28.4	-28.2	-3.1	17.9	-54.1
SMILES	Gli-Sufu block	SRC3 inh	NCOA2 inhibitor	Shn3 3UTR inh	NCOA1 inh	LRH-1 inv ag	Gli antag conf	SufuKO cytotox	Wnt3a counter
Cc1ccc(OCCN2CCN(c3ncnc4sc(C)c(C)c34)CC2)cc1	73.0*	33.4	30.9	83.7	14.0	54.5	73.3*	31.0*	15.0
CCN1CCN(C(=O)C2CCCN(c3ncnc4c3nc3n4CCCCC3)C2)CC1 (stereo unspecified)	50.2	8.9	3.3	-4.4	5.2	-2.1	11.9	-0.8	2.9
COc1cccc(C(=O)Nc2cc([N+](=O)[O-])ccc2N2CCN(C)CC2)c1	53.9	6.2	-8.4	-4.6	-2.5	21.5	15.6	0.8	-27.2
O=C(COC(=O)CCCSc1nc2ccccc2[nH]1)NC(=O)NC1CCCC1	54.9	8.8	-7.5	-11.4	-12.9	13.6	7.9	-2.8	-11.2
Cc1ccc(S(=O)(=O)Nc2ccc3c(c2)CC(=O)N([C@H](C)CO)C[C@@H](C)[C@H](CN(C)S(=O)(=O)c2ccccc2)O3)cc1	-2.5	0.0	-13.1	-12.2	-31.4	-5.8	/	/	/
CCOC(=O)N1CCN(C(=O)CSc2ccc3nnc(-c4ccncc4)n3n2)CC1	58.9*	21.1	-11.8	-2.7	-5.5	13.0	8.7	33.1*	-11.7
COC(=O)C1CN(Cc2cn(CCOC(C)=O)nn2)CCS(=O)(=O)N1Cc1ccc(Cl)cc1 (stereo unspecified)	/	/	-26.2	/	/	/	/	/	/
Cc1cc(N2CCC(C)CC2)nc(NCc2ccccc2)n1	51.9	13.0	1.8	19.3	19.0	19.3	21.6	31.2*	-16.6
CCCCN(C)C(=O)C1CCN(S(=O)(=O)c2ccc3[nH]c(=O)oc3c2)CC1	/	/	-10.4	/	/	/	/	/	/
COc1ccccc1NS(=O)(=O)c1cccc(C(=O)NC2CCN(Cc3ccccc3)CC2)c1	53.7	28.3	/	86.7*	53.3	43.0	57.3*	26.9*	-0.6
COc1ccc(CCN2CC(C(=O)O)CC2=O)cc1 (stereo unspecified)	96.1*	2.2	2.6	-1.2	-12.4	2.3	2.9	2.7	-4.5
CC(C)OCCCNc1ncnc2c1[nH]c1ccccc12	63.7*	6.9	4.1	45.8	5.1	13.0	59.1*	39.8*	-31.1

Screening results from PubChem BioAssay.
